In ChEMBL document CHEMBL4513216, “Probing the Open Global Health Chemical Diversity Library for Multistage-Active Starting Points for Next-Generation Antimalarials” (ACS Infect Dis, 2020) one finds INHIBITION data, which are given here for 64 molecules.

Among all 68,000 compounds or so, about 2,700 (4%) showed an effect of 50% or more. The list comes from a sample in which strong results are over-represented; it also holds similar structures and randomly drawn compounds.

In the experiment the test system is Plasmodium berghei. Put plainly: Screen against P. berghei liver stage (PbLuc), transformed with Luciferase, at 2uM. The format is functional, HepG2. The settings on record: tested at 2 uM.
`Cc1ccc(Cn2cc(C)c(N)n2)cc1`: the INHIBITION is recorded as -20.05%.
With `COCCN(C)C(=O)c1nc2c(s1)CCCN2C`, the INHIBITION is recorded as 32.04%.
Take `CCS(=O)(=O)CCCOc1nc(-c2ccccc2Cl)no1`: the INHIBITION worked out at -5.27%.
For `CC1N(C)C(=O)COC12CCN(Cc1nccs1)CC2` (centres undefined), the INHIBITION is on record as -52.93%.
On to `CCn1nccc1CNc1nc(N)nc2c1nc(C)n2C`, for which the INHIBITION is 14.79%.
Take `Cc1nn2c(nc1=O)-c1ccccc1NC2C(=O)O` (centres undefined): the INHIBITION worked out at 24.05%.
To `Cc1ccc(N2CCCC(NCCS(C)(=O)=O)C2)nn1` (centres undefined) belongs 52.6%; to `O=C(c1ccccn1)N(CCO)Cc1cc(Br)ccc1F`, -46.83%.
For the molecule `COCC(NC(=O)c1cc(NC(C)=O)ccc1Cl)c1ccnn1C` (centres undefined), the INHIBITION is 21.97%.
As to `CC(=O)NCCC1CCCCN1S(=O)(=O)c1cccc(F)c1` (centres undefined), the INHIBITION is reported as 50.91%.
With `CCCNC(=O)C(C)n1nc(-c2ccc(C)o2)cc(N)c1=O` (centres undefined), the INHIBITION is given as 0.86%.
To `O=C(c1cc(COc2ccc3c(c2)OCO3)[nH]n1)N1CCSCC1` belongs 14.46%.
As for `O=C(O)c1ccccc1-c1ccc(CN2CC(c3ccncn3)C2)o1`, the INHIBITION is -44.74%.
`Cc1nc(CN2C[C@@H](CN3CCOCC3)[C@@H](CO)C2)c2ccccn12`: the INHIBITION is listed as 25.81%.
As for `O=C(C1CCCCC1)N1C[C@@H]2CCNC[C@@H]21`, the INHIBITION is 63.89%.
For `Cc1ncsc1CN(Cc1ccccc1)Cc1ncc[nH]1`, the INHIBITION was -43.51%.
With `CCc1csc(C2CCCN(C(=O)c3c[nH]c(C)n3)C2)n1` (centres undefined), the INHIBITION is reported as 33.91%.
As to `Cc1ccc(CN2C[C@@H](N(C)C)[C@H]3OCCC[C@H]32)o1`, the INHIBITION came out at 39.57%.
Consider `COc1cc(CCC(=O)NC(C)C(=O)O)ccc1OCC(F)(F)F` (centres undefined), for which the INHIBITION was -16.42%.
Regarding `CC(C)NC(=O)[C@@H]1C[C@@H](N)CN1C(=O)c1cc2c([nH]c1=O)CCCC2`, the INHIBITION is recorded as 31.65%.
To `CC1=C(CCN2C[C@H](O)[C@@H](N3CCOCC3)C2)C(C)(C)CCC1` belongs -57.94%; to `CCN(CC)C(=O)[C@@H]1C[C@H](N)CN1C(=O)c1cc2c([nH]c1=O)CCC2`, 22.89%; to `Cc1noc(C)c1CNCC1COCc2c(-c3ccoc3)nnn2C1` (centres undefined), 22.84%.
On to `O=C(OC1CCC1)c1ncccc1C(F)(F)F`, for which the INHIBITION was 46.63%.
For `CCc1sc(-c2nnc(CNCCn3cc(C)cn3)o2)cc1C`, the INHIBITION was 53.03%.
Turning to `COc1ccc(CNC(C)c2cccc(Br)c2)c(OC)c1OC` (centres undefined), the INHIBITION is recorded as 0.8%.
`COc1ccc(-c2cnc(N(C)C)nc2C2CNCCO2)cc1` (centres undefined): the INHIBITION was 38.42%.
As for `CNc1ncc(CN(C)C(=O)CCc2cc3n(n2)CCCNC3)cn1`, the INHIBITION is listed as 20.76%.
`CCn1c(SCC(N)=O)nnc1C(C)NC(=O)c1ccc(Cl)cc1` (centres undefined): the INHIBITION came out at 11.4%.
For `O=C(Cn1cccc2cc(-c3ccc(F)cc3)nc1-2)N1CCC(O)CC1`, the INHIBITION was 92.28%.
Regarding `O=C(c1cc(C2CC2)on1)N1CCC(Oc2ncccc2Cl)CC1`, the INHIBITION was found to be -22.8%.
In the case of `COc1ccc2c(c1)CCCN(C(C)C(=O)NC(C)C)C2` (centres undefined), the INHIBITION was 47.68%.
The same measure for `COc1cc2c(cc1C(=O)N1CC(c3ccncc3)C1)CCC2`: 51.96%; for `CCc1ccc(CN(C)c2cc(COC)nc3ccnn23)cc1`: 14.96%; for `CCS(=O)(=O)N1Cc2[nH]nc(COCc3cccnc3)c2C1`: -2.81%.
For `Cc1nn(C)cc1-c1cc(C(F)(F)F)c2c(C)nn(CC(=O)O)c2n1`, the INHIBITION was determined as 15.91%.
Turning to `CC(C)OCCN1CCC(C(=O)c2cc(F)ccc2F)CC1`, the INHIBITION worked out at 50.76%.
To `CC(C)(CNc1ccc2ccc(F)cc2n1)NS(C)(=O)=O` belongs 5.92%; to `O=C(CN1CCCC1)N1CCCC(CNS(=O)(=O)Cc2ccccc2)C1` (centres undefined), -4.77%.
`CCCC(=O)Nc1ccc(CC(=O)N(CC)CC2CCCCO2)cc1` (centres undefined): the INHIBITION was -5.44%.
Regarding `CCn1ncc2c1CCCC2NCc1cc(Cl)c(OC)c(OC)c1` (centres undefined), the INHIBITION was 11.18%.
To `O=C(O)c1cc(S(=O)(=O)Nc2cc(F)ccc2F)cc2c1OCCO2` belongs -41.21%; to `O=C(Nc1cc(F)ccc1OCC1CCCO1)NC1CC1` (centres undefined), 56.62%; to `CCOCCCNC(=O)C1(C)CCC(=O)N1c1ccccc1F` (centres undefined), 19.99%.
To `CCc1ccc(CN2CCC3(CCCN(C(=O)N(C)C)C3)C2)o1` (centres undefined) belongs 1.08%; to `COc1cc(C)nc(N2CCN(C(=O)CCc3cscn3)CC2)n1`, -8.58%; to `c1coc(CN2CCn3c(COCC4CC4)nnc3C2)c1`, -0.24%.
On to `Cc1cc(C)c(CNC(=O)NCc2ccncc2)c(=O)[nH]1`, for which the INHIBITION is 26.76%.
For `Cc1nc(C)c(C(=O)NCCNC(=O)Cc2cccc(F)c2)s1`, the INHIBITION is listed as 30.91%.
To `Cc1cc(C(F)(F)F)nc(C2COCCN2S(C)(=O)=O)n1` (centres undefined) belongs 6.64%; to `CC1(C)CC1(C(=O)N1CC(c2cccnc2)C1)c1ccccc1F` (centres undefined), 14.82%; to `NC(CC1CCCC1)c1ccccc1` (centres undefined), 10.24%.
On to `CCOc1nc2cnccc2n(CC(=O)NCCc2ccccc2)c1=O`, for which the INHIBITION was found to be 28.85%.
The same measure for `CCCc1cc(CNC2CCN(c3cc(C(C)C)nc(C)n3)CC2)on1`: -8.34%; for `COCCNCc1cc2ccc(C)c(C)c2[nH]c1=O`: -21.9%.
With `CC(C)(C)N1CC(C(=O)NCc2noc(Cc3ccccc3)n2)CC1=O` (centres undefined), the INHIBITION amounted to 50.63%.
With `Cc1nc(CCNC(Cc2ccncc2)C(F)(F)F)cs1` (centres undefined), the INHIBITION was -2.89%.
Consider `COc1c(CNC2CCOc3ccccc32)c(C)nn1C` (centres undefined), for which the INHIBITION was determined as 64.08%.
Take `CCN(CC)C1COc2c(cc(Br)c(C)c2C)C1=O` (centres undefined): the INHIBITION was determined as 24.56%.
For `Cn1c(=O)ccn(CC(=O)Nc2cnccc2O)c1=O`, the INHIBITION was 16.37%.
Consider `O=C1CC2(CCN(c3nncs3)C2)CN1c1ccccc1` (centres undefined), for which the INHIBITION is listed as -5.44%.
On to `CNC(=O)c1cccc(NC(=O)NC(C)c2cc(C)oc2C)c1C` (centres undefined), for which the INHIBITION is 57.75%.
On to `COc1cccc(S(=O)(=O)NC(=O)COc2c(C)cccc2C)c1`, for which the INHIBITION worked out at 60.31%.
In the case of `Cc1nc(CCNC(=O)NCc2cccc(N(C)C)n2)cs1`, the INHIBITION is 53.45%.
